High-throughput results (PubChem BioAssay)
A selection: hits, their analogues and other compounds. The true share with any hit is near 1.1%.
NCOA1 inh: human NCOA1 inhibition; inhibition, % at 3.6 µM; Q15788; 0.12% of 360,000 active; HEK293 GAL4-SRC1 luciferase reporter, luminescence;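 active means inhibition above the campaign mean plus 3 SD, with each screening campaign given its own cutoff, cut at about 60% in these data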
GalR3 antagonist: blocks the human galanin receptor 3. O60755. HEK293 GalR3-CNG cAMP membrane potential fluorescence; galR3 body fused to GalR1 C-terminus. inhibition, % at 3 µM. 0.44% of 360,000 active. AID 651719;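 active means inhibition above the screen-wide average plus 3 SD, cut at about 13% in these data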;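 further: forskolin and galanin both at EC90 stimulate the cells; cAMP rise reported by CNG channel membrane potential dye signal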
SRC3 inh: inhibits human SRC3 coactivator | Q9Y6Q9 | HEK293 GAL4-SRC3 luciferase reporter, luminescence | inhibition, % at 3.6 µM | 0.17% of 360,000 active;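 active means inhibition above a per-campaign cutoff, the mean of all compounds plus 3 SD, cut at about 60% in these data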;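 further: higher means less SRC3-driven luciferase light from the GAL4 reporter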
NR2F2 inh: blocks human COUP-TFII nuclear receptor | 0.7% of 370,000 active | AID 686940 | inhibition, % at 8.6 µM | HEK293T NGFI-A luciferase reporter, luminescence | P24468;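 active means inhibition above a per-plate cutoff, mean inhibition of test wells between control levels plus 3 SD, cut at about 38% in these data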;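 further: cells cotransfected with COUP-TFII expression vector driving the NGFI-A reporter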
SRC2 inh: human SRC2 (NCOA2) inhibition | HEK293 GAL4-SRC2 luciferase reporter, luminescence | inhibition, % at 9 µM | 0.17% of 370,000 active;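 active means inhibition above the mean inhibition of all tested compounds plus 3 SD, set per campaign, cut at about 52% in these data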
NR5A2 inv ag: suppresses constitutive activity of human LRH-1 | HEK293T StAR-luciferase reporter, LRH-1 transfected, 24 h | O00482 | inhibition, % at 3.6 µM | 0.13% of 360,000 active;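 active means inhibition above the mean inhibition of all tested compounds plus 3 SD, cut at about 73% in these data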
Target sequence (O00482 whole entry, looked up): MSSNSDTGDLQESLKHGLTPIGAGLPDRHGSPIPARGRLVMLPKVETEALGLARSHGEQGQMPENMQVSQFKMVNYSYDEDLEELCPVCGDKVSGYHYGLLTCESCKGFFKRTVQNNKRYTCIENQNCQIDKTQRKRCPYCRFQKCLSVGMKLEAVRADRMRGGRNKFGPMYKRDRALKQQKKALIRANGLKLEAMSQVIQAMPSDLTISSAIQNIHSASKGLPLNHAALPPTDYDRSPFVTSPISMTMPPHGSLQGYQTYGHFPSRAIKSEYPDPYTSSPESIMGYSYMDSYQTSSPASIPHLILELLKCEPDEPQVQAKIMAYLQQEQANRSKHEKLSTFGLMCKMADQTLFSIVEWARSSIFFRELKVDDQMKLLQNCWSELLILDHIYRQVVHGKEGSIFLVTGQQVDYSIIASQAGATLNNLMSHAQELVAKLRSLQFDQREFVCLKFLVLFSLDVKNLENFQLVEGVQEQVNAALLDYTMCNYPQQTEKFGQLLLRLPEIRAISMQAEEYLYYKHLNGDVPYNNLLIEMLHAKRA
VP16 Luc counter: VP16 inhibition counter-screen for COUP-TFII | shares compounds with NR2F2 inh | HEK293 Gal4-VP16 luciferase reporter, luminescence | inhibition, % at 8.5 µM | 25% of 2,500 active; in the data active means inhibition above about 13%
COUP-TFII conf: COUP-TFII (NR2F2) inhibition, confirmation assay; shares compounds with NR2F2 inh; AID 687008; HEK293 NGFI-A luciferase reporter, luminescence; inhibition, % at 8.5 µM; 45% of 2,500 active;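 active means mean inhibition over three repeats above a set limit taken from the earlier primary screen, cut at about 38% in these data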
Numbers stand for hits; . = inactive; / = no result shown.

SMILES	NCOA1 inh	GalR3 antagonist	SRC3 inh	NR2F2 inh	SRC2 inh	NR5A2 inv ag	VP16 Luc counter	COUP-TFII conf
CCN1C[C@]2(COC(=O)c3ccccc3N)CC[C@H](OC)C34[C@@H]5C[C@H]6[C@H](OC)[C@@H]5[C@](O)(C[C@@H]6OC)[C@@](O)([C@H]13)[C@@H](OC)[C@@H]42	.	.	.	.	.	.	/	/
CC(C)(O)/C=C/C(=O)C(C)(O)C1C(O)CC2(C)C3CC=C4C(C=C(O)C(=O)C4(C)C)C3(C)C(=O)CC12C (configuration not stated)	.	.	67	44	75	.	61	65
CC(=O)N1c2ccccc2C(c2ccccc2)=NCC1C(=O)NC1CCCCC1 (configuration not stated)	/	/	/	.	.	/	/	/
COc1cc(OC)c(OC)cc1CN1CCN(C(=O)Cc2ccccc2)CC1	.	.	.	.	.	.	/	/
CC(C)c1oc(=O)cc2c1[C@@H](O)[C@H]1OC(=O)[C@@]3(C)C[C@@H](O)[C@@H](O)[C@@]2(C)C13 (some centres not stated)	.	.	76	41	.	92	.	.
COc1ccc2c3c([nH]c2c1)[C@H](C=C(C)C)N1C(=O)[C@@H]2CCCN2C(=O)[C@@H]1C3	/	/	/	.	.	/	/	/
O=c1[nH]c(O)c(N=Nc2ccc3c(c2)OCCO3)c(=O)[nH]1	67	.	69	82	59	.	.	64
CN(c1ccc(OCC(=O)N2CCN(C/C=C/c3ccccc3)CC2)cc1)S(=O)(=O)c1cccs1	.	.	.	38	.	.	.	38
COc1ccc(-c2cc(-c3ccccc3)[n+](C)c(-c3ccccc3)c2)cc1	.	.	70	46	.	74	16	53
COc1ccc(NC2=NCCCS2)cc1OC	.	.	.	.	.	.	/	/
Cc1ccc(-c2cc(-c3ccccc3)cc(-c3ccccc3)[n+]2-c2ccccc2)cc1	.	.	84	76	75	98	31	89
COc1ccc(CC2=NCCc3cc(OC)c(OC)cc32)cc1OC	.	.	.	.	.	.	/	/
CC(C)c1oc(=O)cc2c1[C@@H](O)[C@H]1OC(=O)[C@@]3(C)CC[C@@H](O)[C@@]2(C)C13 (some centres not stated)	.	.	62	42	.	.	.	.
CC[C@@H]1C[C@H]2CC[C@H](O2)[C@H](C)C(=O)O[C@@H](C)C[C@@H]2CC[C@@H](O2)[C@@H](C)C(=O)O[C@H](C)C[C@H]2CC[C@H](O2)[C@H](C)C(=O)O[C@@H](C)C[C@@H]2CC[C@@H](O2)[C@@H](C)C(=O)O1	/	.	/	85	.	/	24	72
CCC(=NCc1ccc(F)cc1)c1c(O)n(C)c(=O)n(C)c1=O	.	.	.	.	.	.	/	/
C=C1C(=O)OC2CC3(C)OC3C3OC3C3=CC(OC3=O)C12 (configuration not stated)	.	.	.	.	.	.	/	/
COC(=O)[C@@H]1[C@@H](C(=O)OC)C2(c3ccccc3-c3ccccc32)N(c2ccc(Cl)cc2)N1C#N	.	.	.	47	.	.	50	47
Cc1ccc(CN2CCC3CCC(C3)C2)c(O)c1 (configuration not stated)	.	.	.	.	.	.	/	/
CC(=O)OC1CC2(O)C3CCC4CC(O)CCC4(C)C3CCC2(C)C1C1=CC(=O)OC1 (configuration not stated)	85	21	88	77	.	99	47	72
COc1ccc(Cc2nccc3cc(OC)c(OC)cc23)cc1OC	.	/	.	40	.	.	.	.
CC(=O)O[C@H]1C[C@@H]2OC3C=C(C)CCC3(C)[C@@]1(C)[C@@]21CO1 (some centres not stated)	94	.	92	77	69	97	16	72
O=c1cccc2n1CC1CC2CN(Cc2cccc(Cl)c2Cl)C1 (configuration not stated)	.	.	.	.	.	.	/	/
CC(=O)O[C@@H]1CC[C@]2(C)C3CC[C@@]4(C)C(C[C@@H](O)[C@@H]4O)C3[C@@H](OC(C)=O)C[C@H]2C1 (some centres not stated)	.	.	.	.	.	.	/	/
CC1(C)N2CC3([N+](=O)[O-])CN1CC([N+](=O)[O-])(C2)C3	.	.	.	.	.	.	/	/
Cc1ccc2c(c1)C1C[N+](C)(CC(=O)c3ccc(Cl)cc3Cl)CCC1N2C(=O)c1ccc(F)cc1 (configuration not stated)	.	.	.	.	.	.	/	/
SMILES	NCOA1 inh	GalR3 antagonist	SRC3 inh	NR2F2 inh	SRC2 inh	NR5A2 inv ag	VP16 Luc counter	COUP-TFII conf
Brc1csc(N2CCNCC2)n1	/	/	/	.	/	/	/	/
Cc1ccc(-c2cc(-c3ccc(C)cc3)[n+](-c3ccc(C(=O)[O-])cc3)c(-c3ccc(C)cc3)c2)cc1	.	.	.	.	.	.	/	/
CC1C(OC(=O)CCC(=O)NC(C)(C)CO)O[C@H]2OC3(C)CC[C@H]4[C@H](C)CCC1C24OO3 (some centres not stated)	.	.	.	46	.	90	.	50
COc1cc(CC(=O)N2C[C@H]3C[C@@H](C2)c2cccc(=O)n2C3)cc(OC)c1OC	.	.	.	.	.	.	/	/
CN=C1CN=C(c2ccc[nH]2)c2cc(Cl)ccc2N1	/	/	/	.	/	/	/	/
CC1C=CCCC12C(=O)NC(=O)NC2=O (configuration not stated)	.	.	.	.	.	.	/	/
CCOC(=O)c1cc2c(cn1)[C@H](CCO)NC2	.	.	.	.	.	.	/	/
C#C[C@]1(O)CCC2C3C(=O)C=C4C(Cl)=CCC[C@]4(C)C3CC[C@@]21C (some centres not stated)	.	.	.	.	.	.	/	/
C[C@H]1C[C@@H](C)C(=O)[C@@H]([C@H](O)CC2CC(=O)NC(=O)C2)C1	92	.	93	85	72	103	.	70
CCCCn1nnnc1C(c1cccc(OC)c1OC)N1CCC2(CC1)C(=O)NCN2c1ccccc1 (configuration not stated)	.	.	.	.	.	.	/	/
CC(=O)OC1CC(OC2C(O)CC(OC3C(O)CC(OC4CCC5(C)C(CCC6C5CCC5(C)C(C7=CC(=O)OC7)C(O)CC65O)C4)OC3C)OC2C)OC(C)C1OC1OC(CO)C(O)C(O)C1O (configuration not stated)	84	34	82	74	.	98	36	65
